Screening data as filed in PubChem.
This is one part of a sample in which hits are shown more often than they occur.
Pf Dd2 inh: qHTS Primary assay for Inhibitors of Plasmodium falciparum Dd2 growth in vitro; P. falciparum Dd2 growth, SYBR Green, 72 h; Potency, µM (highest dose often 28.9 µM), for inactives: at the highest dose activity, negative = inhibition, actives largely listed as inhibitors; 4.3% of 120,000 active; active = well fitted inhibition curve with a large enough effect;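 note: plate controls were DMSO vehicle for no effect and reference drug for full effect; nearly all actives have a fitted effect of over 65% in size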
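Readout: SYBR Green fluorescence, 485 nm excitation, 535 nm emission, after ~16 h lysis at 37C. Before that, Dd2-infected red cells (2.5% hematocrit) grew 72 h with compound, 29 uM top final concentration.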
Active calls of the source: *; i = inactive; [ ] = another dose, or the depositor's remark. Potency is the fitted concentration of half-maximal effect.

SMILES	Pf Dd2 inh
CC(C)C1CN(C(=O)OC(C)(C)C)C(C)CN1 (centres undefined)	26.5%[44.1 µM]
COCC1CN(C(C)=O)CC12CCN(C(=O)CCCc1ccccc1)CC2 (centres undefined)	i
CN(C(=O)Cc1c[nH]c2ccccc12)C1CCc2nn(CC3CC3)c(=O)n2CC1 (centres undefined)	-20.9%
Cc1c(C(=O)OCC2CCCCC2)[nH]c2c1C(=O)CC(c1ccc(Cl)cc1)C2 (centres undefined)	2.9%
COc1ccc2cc1Nc1ccc(cc1)C[C@H](NCc1ccc(O)cc1)C(=O)N(C)[C@H](C(=O)NCCOc1ccccc1)C2	2.51µM*
CN(Cc1ccccn1)c1ccc(-c2nc(Cc3ccc(F)cc3)no2)cn1	-27.1%
CCCCNC(=O)N1CCC2(CC1)C(=O)N(CC(=O)NCC1CCCO1)CN2c1ccccc1 (centres undefined)	i
COc1ccccc1-c1nnc([C@H]2CCN(Cc3ccc(C(=O)O)cc3)C2)o1	i
CN1C(=O)C2(CCN(C(=O)CCC3CCCCC3)CC2)c2ccccc21	5.01µM*
CCOC(=O)c1nc(Nc2ccc(OC)cc2)c2ccccc2n1	20.2%
Cc1ccc(C(=O)c2oc3ccccc3c2NC(=O)COc2ccc(Cl)c(C)c2)cc1	35.8%
COCCC1(CO)CCCN(C(=O)c2ccc3c(c2)OCC(=O)N3)C1 (centres undefined)	-2.4%
CC1=C[C@@H](CNC(=O)CCC(=O)O)[C@H](C(C)C)C[C@H]1CC(=O)NCc1ccccn1	19.2%[44.1 µM]
CN(C(=O)c1ccc2nc(-c3ccc(F)cc3)cn2c1)C1CCOCC1	-6.3%
CCn1nccc1C(=O)N1CCC([C@H]2[C@@H](OC)C(=O)N2C(C)C)CC1	16.5%
CC1=C[C@@H](CNS(=O)(=O)c2ccccc2)[C@H](C(C)C)C[C@H]1Cc1nnc(-c2ccncc2)o1	-11.2%
COc1cc(CN2CCc3nc(N(C)C)[nH]c(=O)c3CC2)cc(OC)c1OC	-9.3%[5.79 µM]
CC(=O)Nc1ccc(CN2CCc3nc(C(C)C)nc(-c4ccc(Cl)cc4)c3CC2)cc1	1.12µM*
CC1(C(=O)N2CCC(c3ccccc3)CC2)CCc2cnc(N3CCOCC3)nc21 (centres undefined)	i
COCCN1C(=O)c2ccccc2C(C(=O)NC2CCCC2)C12CCCCC2 (centres undefined)	11.8%
CC(C)c1noc(CC2CCN(C(=O)c3ccc(N(C)C)cc3)CC2)n1	-0.3%
COc1ccc(CCNC(=O)c2ccc3c(c2)N(Cc2ccccc2C)C(=O)c2ccccc2S3)cc1OC	i
Cc1nnc2n1CCC(N(C)C(=O)Cc1ccsc1)CC2 (centres undefined)	i
Cc1cccc(C(=O)N2CCC(C(NC(=O)CC(C)C)C(=O)N3CCCCC3)CC2)c1 (centres undefined)	i
COC[C@H]1C[C@@H](NCc2cccc(C(F)(F)F)c2)[C@H](O)[C@@H]1O	i
SMILES	Pf Dd2 inh
Cc1nc(N2CCCCC2)n(CC(=O)Nc2ccc(Br)cc2F)c(=O)c1C	i
CCc1ccccc1Nc1nn2c(=O)c3ccc(C(=O)NCc4ccccc4Cl)cc3nc2s1	11.2µM*
O=C(NCC12CCC=C1N(CC1CC1)C(=O)CC2)C1CCOCC1 (centres undefined)	19.7%
N#C/C(=C/c1cn(Cc2ccc(F)cc2)c2ccccc12)C(=O)Nc1cccc(Cl)c1	10µM*
COCC1CN(C)CC12CCN(C(=O)c1ccc(OC(F)(F)F)cc1)CC2 (centres undefined)	i
CNC(=O)N1CCC(C2CCN(C(=O)C3CCNCC3)C2)CC1 (centres undefined)	16.3%
CCCCNC(=O)CC(c1cccc2c1OCO2)c1c[nH]c2c(CC)cccc12 (centres undefined)	10µM*
COCC(=O)N[C@@H]1CN(Cc2ccccc2C)C[C@H]1CO	-17.3%
COc1ccc(C)cc1NC(=O)Cn1c(-c2ccc(F)cc2)nc(C)c(CCO)c1=O	i
COc1ccc(NCc2cc3cc4c(cc3n(CC(=O)Nc3cc(C)cc(C)c3)c2=O)OCO4)cc1	-5.9%
CCO[C@H]1CN(C(=O)Cc2c(C)[nH]c3c(F)cccc23)C[C@@H]1O	-5.1%
CCC1CCCCN1CCCNC(=O)c1ccc2c(c1)N(Cc1cccc(Cl)c1)C(=O)c1ccccc1S2(=O)=O (centres undefined)	-5.9%
O=C(c1ccc(C(F)(F)F)cc1)N1CCN2C(=O)N(Cc3ccc(F)cc3)C[C@H]2C1	i
c1ccc(C(c2cccs2)c2c[nH]c3ccccc23)cc1 (centres undefined)	-20.0%
C#CCNC(=O)C[C@@H]1c2nc(NC(=O)c3c(F)cccc3F)sc2C[C@@H]2[C@](C)(CO)[C@H](O)CC[C@]21C	i
Cn1c(=O)c2c(-c3ccccc3Br)n(CCc3ccccc3)cc2n(C)c1=O	-19.9%
Cc1ccc(N(C)S(=O)(=O)c2ccc3[nH]c4c(c3c2)CCCC4)cc1	-17.0%
Cc1cnc(CCNC(=O)Nc2ccc3c(c2)OCCO3)n1C1CCC1	5.01µM*
COc1ccc(C2Cn3nnc(-c4nc(-c5ccc(C)cc5)no4)c3CO2)cc1 (centres undefined)	i
COc1ccc(CN2C(=O)CO[C@H]3CN(C(C)C)C[C@H]32)cc1	i
O=[N+]([O-])c1ccc(Cl)nc1N1CC2CCC(C1)N2CC(F)(F)F	-24.4%
O=C(Cc1c(F)cccc1Cl)N1CCN(c2cc(-c3ccccc3)[nH]n2)CC1	-1.5%
O=C(c1ccccc1F)N1CCc2nc(C3CC3)nc(-c3ccc(Cl)cc3)c2C1	-29.1%
COc1ccc(Cl)cc1NS(=O)(=O)c1cc(Br)cc2c1N(C(=O)C1CC1)CC2	11.3%
CCOc1ccccc1CNC(=O)c1noc(-c2ccc(C)cc2)n1	i
SMILES	Pf Dd2 inh
Cc1cncc(C(=O)N[C@@H]2CN(S(C)(=O)=O)C[C@H]2CN(C)C)c1	32.1%
CNC(=O)c1noc([C@@H]2CC(F)(F)CN2Cc2cn(C)nc2C)n1	33.2%
Cc1ccccc1Cn1cc(-c2ccncc2)cc1C(=O)O	i
CC(=O)Nc1ccc(C2(C(=O)N(C)Cc3ccccc3)CCCCC2)cc1	i
CC1CCN(C(=O)c2c(NC(=O)c3ccccc3Cl)sc3c2CCC(C(C)(C)C)C3)CC1 (centres undefined)	11.2µM*
CC1=C[C@@H](CN2CCN(C)CC2)[C@H](C(C)C)C[C@H]1Cc1nnc(-c2ccc(N(C)C)cc2)o1	3.98µM*
COc1ccccc1-c1nc(C(=O)N2CCCC2)n2ccncc12	10µM*
O=C(c1cccnc1)N1CC(CO)C2(CCNCC2)C1 (centres undefined)	-4.2%
Cc1cnc(CCNC(=O)c2n[nH]c(=O)c3ccccc23)n1C1CCC1	-8.9%
COc1cc(NC(=O)Cn2c(=O)n(CC3CCC(C(=O)NCCc4ccccc4)CC3)c(=O)c3ccccc32)cc(OC)c1 (centres undefined)	0.891µM*
Cc1ccc(CN2C[C@@H]3C(=O)N(C)C(=O)[C@@H]3C2)cc1C	12.7%
CN1C(=O)C(CC(=O)N2CCNCC2)(Cc2ccccc2)c2ccccc21 (centres undefined)	-14.6%
Cn1ccnc1-c1ccc(N2CC[C@](C)(O)[C@@H](O)C2)nn1	0.2%
